Screening data deposited in PubChem BioAssay by National Center for Advancing Translational Sciences (NCATS).
This is a sample that favours compounds with a hit; in the whole collection about 11% have one here.
IMPase inh: IMPase inhibition in cells | inhibition (IP1 accumulation), % at 46.1 µM | P97697 | AID 901 | CHO-M1 cells, IP1 accumulation, HTRF TR-FRET ratio | 120,000 tested, under 10 active; active means well fitted curve in the direction sought with a large enough effect in the signal ratio, not every such curve was filed as active; inconclusive means small, poorly fitted or top-dose-only effect, or a change in a side signal; inactive means no such curve, though single readings can be large or run the other way; the % refers to the signal ratio;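 further: cells stimulated with carbachol in lithium chloride buffer; plate controls were DMSO basal wells for no effect and reference inhibitor wells for full effect; higher means more IMPase inhibition seen as more IP1 and lower FRET ratio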
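Seeded CHO-M1 cells were dosed with compound at up to 46 uM, stimulated with carbachol for 30 min, then lysed in IP-One detection reagents. Higher IP1 lowers the TR-FRET signal.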
NPSR antag: neuropeptide S receptor (human) antagonism, cAMP | Q6W5P4 | CHO-NPSR cells, cAMP TR-FRET, antagonist mode | Potency, µM (series often up to 38.3 µM), for the others: at the top dose activity change, negative = inhibition, usual class: inhibitors | 220,000 compounds, 1% hits | AID 1461; active means well fitted curve in the direction sought with a large enough effect; inconclusive means small, poorly fitted or top-dose-only effect, or another doubt; inactive means no such curve, though single readings can be large; an effect the other way counts as inactive or inconclusive; further: potency means the concentration at half of the fitted maximal effect; nearly all actives have a fitted effect of over 50% in size
PNC assembly inh: inhibitors of perinucleolar compartment assembly; 140,000 compounds, 3.1% hits; PC3M PTB-GFP, PNC prevalence imaging, 16 h; active compounds read low; activity change (PNC), negative = inhibition, % at 10 µM; AID 2417;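 active means readout at or below -70, meaning at least 70% loss of cells showing the perinucleolar compartment, a nuclear body marking cancer cells; inconclusive means readout between -30 and a set limit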;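 further: plate controls were DMSO wells for no effect and camptothecin positive control wells for full effect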
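Compounds are pinned in duplicate onto adhered PC3M cells stably expressing GFP-tagged PTB and incubated 16 h at 37 C. Cells are then fixed, nuclei stained with Hoechst, and PNC-positive cells counted.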
IMPase Li inh: cell-permeable IMPase inhibitors with lithium potentiation; CHO-M1 cells, IP1 TR-FRET (IP-One), carbachol + lithium; Potency, µM (highest dose often 59.4 µM), for the others: at the highest dose activity, negative = IMPase inhibition, usual class: inhibitors; 210,000 compounds, 0.35% hits; AID 1457; active means well fitted curve in the direction sought with a large enough effect; inconclusive means small, poorly fitted or top-dose-only effect, or another doubt; inactive means no such curve, though single readings can be large; an effect the other way counts as inactive or inconclusive;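 further: IP1 builds up when IMPase is blocked and the TR-FRET signal falls; potency means the concentration at half of the fitted maximal effect; plate controls were basal vehicle for no effect and high inhibitor control for full effect; nearly all actives have a fitted effect of over 50% in size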
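CHO cells stably expressing M1 receptor (2000/well) were cultured 16–30 h, then exposed to compounds with a small lithium addition for 30 min at 37C. IP1 was measured by TR-FRET competition; AC50 from Hill fits.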
ALDH1A1 block: ALDH1A1 (human) enzyme inhibition | AID 1030 | Potency, µM (highest dose often 75.3 µM), for the others: top-dose activity, negative = inhibition, hits mostly inhibitors | Purified ALDH1A1, NADH fluorescence, propionaldehyde substrate | 220,000 compounds, 7.3% hits | P00352;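 further: potency means the concentration at half of the fitted maximal effect; plate controls were no enzyme wells and a reference inhibitor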
Target sequence (P00352 whole entry, looked up): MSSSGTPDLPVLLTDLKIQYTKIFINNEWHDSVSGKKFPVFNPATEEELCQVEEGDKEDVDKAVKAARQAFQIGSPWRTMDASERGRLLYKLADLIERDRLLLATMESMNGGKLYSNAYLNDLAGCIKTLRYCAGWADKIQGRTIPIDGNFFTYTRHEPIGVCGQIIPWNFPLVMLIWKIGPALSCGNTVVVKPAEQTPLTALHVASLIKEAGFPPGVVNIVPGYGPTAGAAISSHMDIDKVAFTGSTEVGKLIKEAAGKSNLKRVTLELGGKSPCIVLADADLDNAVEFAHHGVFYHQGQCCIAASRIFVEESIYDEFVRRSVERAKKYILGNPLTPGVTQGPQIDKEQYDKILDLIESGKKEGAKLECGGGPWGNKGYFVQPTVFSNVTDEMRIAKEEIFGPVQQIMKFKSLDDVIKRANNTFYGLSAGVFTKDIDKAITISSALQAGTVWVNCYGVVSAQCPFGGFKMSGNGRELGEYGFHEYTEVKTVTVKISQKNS
HPGD block: blocks human HPGD enzyme activity | P15428 | purified HPGD, NADH fluorescence kinetic, PGE2 substrate | Potency, µM, inactives show at the highest dose activity change, negative = inhibition, usual class: inhibitors | 150,000 compounds, 4.3% hits | AID 894; further: potency means the concentration at half of the fitted maximal effect
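20 nM HPGD preincubated 15 min at room temperature with compound in 50 mM Tris-HCl pH 8, 0.01% Tween 20. Started with 1 mM NAD+ and 30 uM prostaglandin E2; NADH fluorescence (360/450 nm) read 5 times over 30-s intervals, last minus first.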
* marks the source's active call; other numbers are inactive results; [ ] = dose if it differs, or a comment. Unless noted, the call rests on the fitted dose curve; in most records, active means well fitted inhibition curve with a large enough effect (not every such curve was filed as active); inconclusive means small, poorly fitted or top-dose-only effect, or another doubt; inactive means no such curve, though single readings can be large or run the other way. Unless noted, on the % scale 0 is the no-effect control and ±100 the full control effect.

Screening CCOc1ccc(NS(=O)(=O)c2ccc3[nH]cc(C(=O)NCCOC)c(=O)c3c2)cc1 returned IMPase inh -3, NPSR antag -7%[46.1 µM], PNC assembly inh 26, IMPase Li inh -4%[38.3 µM], ALDH1A1 block 6% and HPGD block -8%.
Cc1nc(N2CCCCC2)sc1C(=O)c1cccc([N+](=O)[O-])c1 was read as NPSR antag -30%, IMPase Li inh 27% and ALDH1A1 block 10µM*.
Screening O=C(Cc1csc(-c2ccccc2)n1)NCc1ccco1 returned NPSR antag 3%, IMPase Li inh 4% and ALDH1A1 block -3%.
CC(=O)N1CCCc2cc(S(=O)(=O)NC(C(=O)NC(C)c3ccccc3)C(C)C)ccc21 (stereo not drawn) was read as IMPase inh 10, NPSR antag -7%[46.1 µM], PNC assembly inh inconclusive, IMPase Li inh inconclusive, ALDH1A1 block 3.2µM* and HPGD block -4%.
COc1ccc(-n2c(SCC(=O)Nc3sc4c(c3C#N)CCCC4)nnc2-c2ccccc2OC)cc1 was read as IMPase inh 2, NPSR antag -26%[46.1 µM], PNC assembly inh 146, IMPase Li inh 7%, ALDH1A1 block -10% and HPGD block -13%.
`CCC1CCc2c(sc3ncnc(N4CCOCC4)c23)C1` (stereo not drawn) gave IMPase inh -1, NPSR antag -23%[46.1 µM], PNC assembly inh -126*, IMPase Li inh 23%[38.3 µM], ALDH1A1 block -12% and HPGD block -27%.
For COc1ccc(CN2C(=O)NC3(CCCCCC3)C2=O)cc1F the results were IMPase inh 4, NPSR antag 0%[46.1 µM], PNC assembly inh -3, IMPase Li inh 1%[38.3 µM], ALDH1A1 block -9% and HPGD block -3%.
O=C(Nc1cc(C(F)(F)F)ccc1N1CCOCC1)c1ccco1 was read as IMPase inh -4, NPSR antag 9%[46.1 µM], PNC assembly inh -13, IMPase Li inh 18%[38.3 µM], ALDH1A1 block 8% and HPGD block -13%.
Screening Cc1cc(C(=O)CN2C(=O)NC3(CCCCC3)C2=O)c(C)n1C returned NPSR antag 11%, IMPase Li inh 0% and ALDH1A1 block 6%.
`O=C1[C@@H]2[C@H](C(=O)N1O)[C@H]1C=C[C@@H]2C1` gave IMPase inh -9, NPSR antag 28%[46.1 µM], PNC assembly inh 33, IMPase Li inh 19%[38.3 µM], ALDH1A1 block 0.63µM* and HPGD block -9%.
CCOc1cc(/C=N\NC(N)=O)cc(Br)c1OC(C)C was read as NPSR antag 1%, PNC assembly inh -97*, IMPase Li inh 1%, ALDH1A1 block -3% and HPGD block 2%.
Screening COCCSc1nc2c(c(=O)[nH]c(=O)n2C)n1Cc1cccc(C)c1 returned IMPase inh -18, NPSR antag -2%[46.1 µM], PNC assembly inh -1, IMPase Li inh 8%, ALDH1A1 block 14µM* and HPGD block inconclusive.
Screening N#CC1=C(SCC(=O)c2cc3ccccc3oc2=O)NC(=O)C(C#N)C12CCCC2 (stereo not drawn) returned IMPase inh 0, NPSR antag -15%[46.1 µM], PNC assembly inh -23, IMPase Li inh 9%, ALDH1A1 block 1.1µM* and HPGD block inconclusive.
For Oc1cccc(-c2nc3ccccc3s2)c1 the results were IMPase inh -11, NPSR antag -5%[46.1 µM], PNC assembly inh inconclusive, IMPase Li inh 3%[38.3 µM], ALDH1A1 block -7% and HPGD block -12%.
For CC(=O)NCC(=O)OCC(=O)N1c2ccccc2Sc2ccccc21 the results were NPSR antag 0%, IMPase Li inh -4% and ALDH1A1 block 25µM*.
O=C(Cn1ccc([N+](=O)[O-])n1)Nc1nccs1 was read as NPSR antag 12%, PNC assembly inh 17, IMPase Li inh -3%, ALDH1A1 block 4% and HPGD block -11%.
Screening O=c1[nH]cnc2c1sc(=S)n2-c1ccccc1 returned IMPase inh -2, NPSR antag -10%[46.1 µM], PNC assembly inh inconclusive, IMPase Li inh 23%[38.3 µM], ALDH1A1 block 10µM* and HPGD block 14µM*.
